Measurements taken from PubChem BioAssay (Tox21).
Results filed as inconclusive are left out. Active and inactive are the calls of the source. Unless noted, calls follow the shape of the dose curve; as a rule, active = well fitted curve in the direction sought with a large enough effect in the repeat runs; inconclusive = weak or mixed curves; inactive = no such curve, though single readings can be large; an effect the other way counts as inactive or inconclusive.

How the values were obtained:
[1] = qHTS assay to identify aromatase inhibitors - cell viability counter screen (AID 743084);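 also: cells stimulated with testosterone during compound exposure; nearly all actives have a fitted effect of over 55% in size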
[2] = target: Aryl hydrocarbon receptor (Homo sapiens) (UniProt P35869); test: qHTS assay to identify small molecule that activate the aryl hydrocarbon receptor (AhR) signaling pathway (AID 743085);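 also: HG2L7.5c1 human HepG2 liver cells with stably integrated DRE-driven firefly reporter; series mostly up to about 70 µM; nearly all actives have a fitted effect of over 15% in size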
How it was run: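 Cell line HG2L7.5c1 (human hepatoma, 20× DRE-luc). Plated, 5 h 37C, compound/DMSO added, 24 h 37C. CellTiter-Fluor 30 min 37C → fluorescence; then ONE-Glo 30 min RT → luminescence.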

[3] = qHTS assay to identify small molecule that activate the aryl hydrocarbon receptor (AhR) signaling pathway - cell viability counter screen (AID 743086);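 also: HepG2 liver cells carrying the AhR DRE luciferase reporter; series mostly up to about 70 µM; nearly all actives have a fitted effect of over 45% in size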
How it was run: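 Cytotoxicity counter screen: CellTiter-Fluor signal (30 min, 37 C) in 4000 HepG2 cells/well carrying the DRE-luciferase reporter, following 24 h compound exposure at 37 C.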

[4] = target: Peroxisome proliferator-activated receptor gamma (Homo sapiens) (UniProt P37231); test: qHTS assay to identify small molecule agonists of the peroxisome proliferator-activated receptor gamma (PPARg) signaling pathway (AID 743094; active = well fitted activation curve with a large enough effect in the signal ratio in the repeat runs, not every such curve was filed as active; the % refers to the signal ratio)
How it was run: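 Agonist activity was taken from a beta-lactamase reporter (FRET substrate, 1 h at room temperature) in HEK293H cells carrying a PPARg UAS-bla construct. Compounds in DMSO were incubated 17 h at 37C after a 5 h cell pre-incubation.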

[5] = qHTS assay to identify small molecule antagonists of the peroxisome proliferator-activated receptor gamma (PPARg) signaling pathway - cell viability counter screen (AID 743194); also: nearly all actives have a fitted effect of over 55% in size
How it was run: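 Viability was measured as CellTiter-Glo luminescence in GeneBLAzer PPARg UAS-bla HEK293H cells. These cells had been exposed 17 h at 37 C to compounds together with rosiglitazone at 50 nM final, with the beta-lactamase readout taken in the same wells.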

[6] = qHTS assay for small molecule agonists of the antioxidant response element (ARE) signaling pathway (AID 743202; active = well fitted activation curve with a large enough effect in the signal ratio in the repeat runs, not every such curve was filed as active; the % refers to the signal ratio)
How it was run: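 Beta-lactamase reporter activity, read as fluorescence intensity, reflects ARE/Nrf2 pathway induction in HepG2 cells after 16 h compound exposure at 37 C; substrate loading was 2 h at room temperature.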

[7] = qHTS assay for small molecule agonists of the antioxidant response element (ARE) signaling pathway - cell viability counter screen (AID 743203; calls by dose curve; also: nearly all actives have a fitted effect of over 55% in size)
How it was run: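 Viability counter screen: CellTiter-Glo luminescence, read after 30 min at room temperature, in ARE-bla HepG2 wells. Compound exposure lasted 16 h at 37C/5% CO2, following a 5 h pre-incubation of the cells after plating.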

[8] = qHTS assay for small molecule activators of the heat shock response signaling pathway - cell viability counter screen (AID 743209); also: nearly all actives have a fitted effect of over 50% in size
How it was run: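 Cytotoxicity counter screen run in the same wells as the heat-shock bla reporter assay: HeLa HSE-bla cells, 5 h compound exposure at 37 C, viability read by CellTiter-Glo luminescence.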

[9] = qHTS assay for small molecule activators of the heat shock response signaling pathway (AID 743210; active = well fitted activation curve with a large enough effect in the signal ratio in the repeat runs, with a control signal flat, not every such curve was filed as active; the % refers to the signal ratio;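 also: HeLa cells with beta-lactamase reporter driven by heat shock elements; series mostly up to about 63 µM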)
How it was run: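 Fluorescence from a cleaved B/G FRET substrate (2.5 h, room temp) reports HSE-driven beta-lactamase in HeLa cells treated 5 h at 37 C with DMSO-dissolved compounds.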

[10] = qHTS assay to identify small molecule agonists of the peroxisome proliferator-activated receptor delta (PPARd) signaling pathway - cell viability counter screen (AID 743211); also: nearly all actives have a fitted effect of over 55% in size
How it was run: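 HEK293H PPARd-bla, 3000 cells/well; 5 h preincubation 37C/5% CO2; cpd in DMSO, 17 h 37C; B/G FRET substrate 2 h RT; CellTiter-Glo 30 min RT, luminescence.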

[11] = target: Peroxisome proliferator-activated receptor delta (Homo sapiens) (UniProt Q03181); test: qHTS assay to identify small molecule agonists of the peroxisome proliferator-activated receptor delta (PPARd) signaling pathway (AID 743212; calls by dose curve;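 also: HEK293H cells with PPARd UAS beta-lactamase reporter GeneBLAzer system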)
How it was run: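 Steps: seed PPARd-bla HEK293H cells; incubate 5 h, 37 C, 5% CO2; add compounds in DMSO; incubate, 37 C; add LiveBLAzer B/G FRET substrate; hold 2 h at room temperature; measure fluorescence.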

[12] = target: Peroxisome proliferator-activated receptor delta (Homo sapiens) (UniProt Q03181); test: qHTS assay to identify small molecule antagonists of the peroxisome proliferator-activated receptor delta (PPARd) signaling pathway (AID 743215; active = well fitted inhibition curve with a large enough effect in the signal ratio in the repeat runs, not every such curve was filed as active; the % refers to the signal ratio;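 also: cells stimulated with agonist L165041 at 300 nM final during compound exposure; series mostly up to about 62 µM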)
How it was run: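 Agonist L165041 (300 nM final) added with compound to PPARd-bla HEK293H UAS-bla reporter cells; 17 h incubation at 37 C. Read-out: LiveBLAzer FRET substrate, 2 h at room temperature, fluorescence intensity.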

[13] = target: Bile acid receptor (Homo sapiens) (UniProt Q96RI1); test: qHTS assay to identify small molecule antagonists of the farnesoid-X-receptor (FXR) signaling pathway (AID 743217; active = well fitted inhibition curve with a large enough effect in the signal ratio in the repeat runs, not every such curve was filed as active; the % refers to the signal ratio)
How it was run: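 Antagonist mode: chenodeoxycholic acid at 50 uM final stimulates a UAS-driven beta-lactamase reporter in HEK 293T FXR-bla cells during 16 h, 37C compound exposure. Read-out is FRET substrate fluorescence after 2 h at room temperature.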

[14] = qHTS assay to identify small molecule antagonists of the farnesoid-X-receptor (FXR) signaling pathway - cell viability counter screen (AID 743221; active = well fitted cell-killing curve with a large enough effect in the repeat runs, not every such curve was filed as active; also: nearly all actives have a fitted effect of over 50% in size)
How it was run: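 Luminescence from CellTiter-Glo measures cytotoxicity in GeneBLAzer FXR-UAS-bla HEK 293T cells. Cells were exposed to compounds with 50 uM chenodeoxycholic acid (final) for 16 h at 37 C, in wells also used for the reporter readout.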

[15] = qHTS assay to identify small molecule antagonists of the peroxisome proliferator-activated receptor delta (PPARd) signaling pathway - cell viability counter screen (AID 743213); also: nearly all actives have a fitted effect of over 50% in size
How it was run: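 CellTiter-Glo was added to PPARd-bla HEK293H wells following 17 h compound treatment in the presence of 300 nM L165041. Luminescence was recorded after 30 min at room temperature.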

[16] = target: Vitamin D3 receptor (Homo sapiens) (UniProt P11473); test: qHTS assay to identify small molecule agonists of the vitamin D receptor (VDR) signaling pathway (AID 743222; calls by dose curve)
How it was run: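 Agonist mode, beta-lactamase reporter: fluorescence from LiveBLAzer B/G FRET substrate (2 h, room temperature) read after 16 h compound treatment at 37 C of VDR-bla cells, which were pre-incubated 4 h after seeding.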

[17] = target: Vitamin D3 receptor (Homo sapiens) (UniProt P11473); test: qHTS assay to identify small molecule antagonists of the vitamin D receptor (VDR) signaling pathway (AID 743223; active = well fitted inhibition curve with a large enough effect in the signal ratio in the repeat runs, not every such curve was filed as active; the % refers to the signal ratio)
How it was run: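 Antagonist mode uses 1alpha,25-dihydroxyvitamin D3 at 3 nM final as stimulus. VDR-bla cells receive compounds in DMSO, incubate 16 h at 37C, then a beta-lactamase FRET substrate for 2 h at room temperature before fluorescence measurement.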

[18] = qHTS assay to identify small molecule agonists of the farnesoid-X-receptor (FXR) signaling pathway - cell viability counter screen (AID 743218); also: nearly all actives have a fitted effect of over 45% in size
How it was run: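 Viability counter screen in the same wells: CellTiter-Glo luminescence, 30 min room-temperature incubation, measured after the beta-lactamase read. Cells were GeneBLAzer FXR-UAS-bla HEK 293T, compound-treated 16 h at 37C.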

[19] = target: Peroxisome proliferator-activated receptor gamma (Homo sapiens) (UniProt P37231); test: qHTS assay to identify small molecule antagonists of the peroxisome proliferator-activated receptor gamma (PPARg) signaling pathway (AID 743191; calls by dose curve; also: series mostly up to about 63 µM; nearly all actives have a fitted effect of over 30% in size)
How it was run: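 Beta-lactamase reporter under UAS control in HEK293H PPARg-bla cells; compound treatment 17 h at 37C. Read-out: fluorescence intensity after 1 h room-temperature incubation with LiveBLAzer B/G FRET substrate.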

[20] = target: Bile acid receptor (Homo sapiens) (UniProt Q96RI1); test: qHTS assay to identify small molecule agonists of the farnesoid-X-receptor (FXR) signaling pathway (AID 743220; active = well fitted activation curve with a large enough effect in the signal ratio in the repeat runs, not every such curve was filed as active; the % refers to the signal ratio)
How it was run: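 FXR-UAS-bla HEK 293T cells carrying a UAS-driven beta-lactamase reporter were plated for 5 h at 37C/5% CO2, then exposed to DMSO-dissolved Tox21 10K compounds for 16 h at 37C. A LiveBLAzer B/G FRET substrate was loaded for 2 h at room temperature before fluorescence reading.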

Measured: Potency

Chain of Aryl hydrocarbon receptor (Homo sapiens) (P35869 whole entry, looked up): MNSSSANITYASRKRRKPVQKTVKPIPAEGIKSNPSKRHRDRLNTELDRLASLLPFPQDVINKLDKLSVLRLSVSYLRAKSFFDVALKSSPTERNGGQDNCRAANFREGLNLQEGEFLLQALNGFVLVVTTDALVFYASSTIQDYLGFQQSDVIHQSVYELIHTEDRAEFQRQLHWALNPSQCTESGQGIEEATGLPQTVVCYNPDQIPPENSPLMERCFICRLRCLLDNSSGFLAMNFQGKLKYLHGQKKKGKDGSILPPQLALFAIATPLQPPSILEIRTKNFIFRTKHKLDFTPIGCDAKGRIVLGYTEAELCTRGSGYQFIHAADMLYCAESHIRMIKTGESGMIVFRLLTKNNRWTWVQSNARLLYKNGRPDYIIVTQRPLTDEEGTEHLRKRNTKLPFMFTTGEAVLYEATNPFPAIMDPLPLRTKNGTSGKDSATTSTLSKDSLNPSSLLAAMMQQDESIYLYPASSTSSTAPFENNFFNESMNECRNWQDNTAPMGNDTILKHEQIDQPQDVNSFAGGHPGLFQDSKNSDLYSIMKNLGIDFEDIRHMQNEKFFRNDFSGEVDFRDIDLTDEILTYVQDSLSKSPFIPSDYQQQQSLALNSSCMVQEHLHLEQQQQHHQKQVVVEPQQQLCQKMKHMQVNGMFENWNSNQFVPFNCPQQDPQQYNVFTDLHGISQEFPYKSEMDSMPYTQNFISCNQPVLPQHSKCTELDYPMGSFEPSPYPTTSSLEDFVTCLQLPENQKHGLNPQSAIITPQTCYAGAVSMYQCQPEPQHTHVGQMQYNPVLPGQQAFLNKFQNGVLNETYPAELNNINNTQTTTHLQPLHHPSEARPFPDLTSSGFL
Chain of Vitamin D3 receptor (Homo sapiens) (P11473 whole entry, looked up): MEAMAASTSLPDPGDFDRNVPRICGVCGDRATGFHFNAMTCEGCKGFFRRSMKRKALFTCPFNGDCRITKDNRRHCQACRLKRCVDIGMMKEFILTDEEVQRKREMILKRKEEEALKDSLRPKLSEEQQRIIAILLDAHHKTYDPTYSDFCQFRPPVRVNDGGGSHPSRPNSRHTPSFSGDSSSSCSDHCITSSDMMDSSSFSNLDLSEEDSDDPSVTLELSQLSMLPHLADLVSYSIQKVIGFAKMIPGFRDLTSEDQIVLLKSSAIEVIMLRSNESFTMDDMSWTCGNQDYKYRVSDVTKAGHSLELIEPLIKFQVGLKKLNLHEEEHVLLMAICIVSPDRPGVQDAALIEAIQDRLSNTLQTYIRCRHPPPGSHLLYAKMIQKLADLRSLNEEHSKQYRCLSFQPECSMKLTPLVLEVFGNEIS
Chain of Peroxisome proliferator-activated receptor delta (Homo sapiens) (Q03181 whole entry, looked up): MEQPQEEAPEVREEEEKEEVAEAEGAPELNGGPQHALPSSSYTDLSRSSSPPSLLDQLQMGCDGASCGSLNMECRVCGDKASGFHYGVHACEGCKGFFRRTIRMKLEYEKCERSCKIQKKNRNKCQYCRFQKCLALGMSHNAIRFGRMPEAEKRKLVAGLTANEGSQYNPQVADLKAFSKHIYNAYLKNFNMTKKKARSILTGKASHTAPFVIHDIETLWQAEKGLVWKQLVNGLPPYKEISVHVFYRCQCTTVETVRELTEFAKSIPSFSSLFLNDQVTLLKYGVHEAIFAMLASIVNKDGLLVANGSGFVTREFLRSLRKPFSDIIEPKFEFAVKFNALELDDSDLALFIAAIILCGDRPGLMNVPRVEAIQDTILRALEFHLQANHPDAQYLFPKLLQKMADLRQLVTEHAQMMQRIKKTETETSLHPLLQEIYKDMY
Chain of Peroxisome proliferator-activated receptor gamma (Homo sapiens) (P37231 whole entry, looked up): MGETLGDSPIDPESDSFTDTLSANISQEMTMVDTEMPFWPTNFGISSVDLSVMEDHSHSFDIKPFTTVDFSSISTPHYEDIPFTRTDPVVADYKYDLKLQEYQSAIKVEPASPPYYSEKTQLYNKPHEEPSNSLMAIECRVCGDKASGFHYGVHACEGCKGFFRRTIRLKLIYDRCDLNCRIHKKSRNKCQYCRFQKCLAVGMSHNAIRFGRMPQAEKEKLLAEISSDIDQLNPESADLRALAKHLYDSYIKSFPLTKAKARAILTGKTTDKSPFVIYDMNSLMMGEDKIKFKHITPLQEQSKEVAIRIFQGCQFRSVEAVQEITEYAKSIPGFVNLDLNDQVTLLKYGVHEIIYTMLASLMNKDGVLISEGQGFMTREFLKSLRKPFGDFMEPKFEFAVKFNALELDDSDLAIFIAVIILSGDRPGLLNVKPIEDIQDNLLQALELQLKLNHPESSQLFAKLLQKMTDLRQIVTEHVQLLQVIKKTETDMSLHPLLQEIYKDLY
Chain of Bile acid receptor (Homo sapiens) (Q96RI1 whole entry, looked up): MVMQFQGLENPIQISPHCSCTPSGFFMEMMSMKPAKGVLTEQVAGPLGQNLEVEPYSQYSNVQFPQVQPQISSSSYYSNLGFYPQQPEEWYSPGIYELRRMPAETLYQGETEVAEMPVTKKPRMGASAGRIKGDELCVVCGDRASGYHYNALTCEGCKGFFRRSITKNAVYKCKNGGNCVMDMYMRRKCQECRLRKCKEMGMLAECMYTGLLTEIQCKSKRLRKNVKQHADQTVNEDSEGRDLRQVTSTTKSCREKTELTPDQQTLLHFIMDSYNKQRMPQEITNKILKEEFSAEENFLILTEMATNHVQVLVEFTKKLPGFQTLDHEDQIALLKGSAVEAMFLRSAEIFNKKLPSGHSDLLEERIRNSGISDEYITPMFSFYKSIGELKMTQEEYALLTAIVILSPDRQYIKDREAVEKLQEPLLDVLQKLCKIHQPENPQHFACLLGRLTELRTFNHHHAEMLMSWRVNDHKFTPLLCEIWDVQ

CCCCCSCCCCC
not listed: [15] | [16] | [17] | [18] | [19] | [20]
inactive: all other assays above

CCSC(=O)N(CC(C)C)CC(C)C
not listed: [11] | [13] | [18] | [19] | [20]
inactive: all other assays above

OCCCC1CCCCC1
not listed: [13] | [16] | [17] | [19] | [20]
inactive: all other assays above

CCOC(C)(C)C
not listed: [6] | [10] | [15] | [20]
inactive: all other assays above

Nc1ccc(S(=O)(=O)Nc2ccnn2-c2ccccc2)cc1
not listed: [11] | [12] | [19]
inactive: all other assays above

COC(=O)c1cc(C(=O)OC)cc(S(=O)(=O)O)c1
not listed: [6] | [8] | [10] | [12]
inactive: all other assays above

CC(=O)OCC(=O)[C@@]1(O)CCC2C3CCC4=CC(=O)CC[C@]4(C)C3[C@@H](O)C[C@@]21C (stereo partly specified)
not listed: [6] | [11] | [15] | [20]
inactive: all other assays above

OCCOc1ccc(OCCO)cc1
not listed: [6] | [10] | [11] | [12] | [20]
inactive: all other assays above

Nc1cc(=O)[nH]c(N)n1
not listed: [6] | [8] | [11] | [12] | [18]
inactive: all other assays above

CCn1nc(C(=O)O)c(=O)c2cc3c(cc21)OCO3
not listed: [10] | [13] | [15] | [17] | [19] | [20]
inactive: all other assays above

CC(=O)CC(C)(C)C1CCCCC1
not listed: [13] | [16] | [17] | [18] | [19] | [20]
inactive: all other assays above

O=C(O)CNC(=O)c1ccc([N+](=O)[O-])cc1
not listed: [12] | [15] | [17] | [19]
inactive: all other assays above

COc1ccc2c(c1)c(CC(=O)OCC(=O)O)c(C)n2C(=O)c1ccc(Cl)cc1
not listed: [11] | [12] | [13] | [15] | [17] | [19] | [20]
inactive: all other assays above

CCCCCCCCCCCC
inactive: [1] | [2] | [3] | [4] | [19] | [5] | [7] | [15] | [18] | [14]

CCOC(=O)CCC(C)=O
not listed: [11] | [19] | [20]
inactive: all other assays above

c1ccc([C@H]2CN3CCSC3=N2)cc1
not listed: [10] | [13] | [17] | [18] | [19] | [20]
inactive: all other assays above

CCO[Si](CCC1CCC2OC2C1)(OCC)OCC (stereo unspecified)
not listed: [6] | [8] | [10] | [12] | [18] | [20]
inactive: all other assays above
